Measured values: the OligoGym collection

Columns and labels:
Test in all cases: pooled miR-30 sensor sort-seq; sequence = guide strand
Details in all cases: shRNA
[1] = target: FXN
[2] = target: FUT7
[3] = target: FTL
[4] = target: FZR1
[5] = target: GALE
[6] = target: GGH
[7] = target: GFPT2
[8] = target: GH2
[9] = target: GEMIN6
[10] = target: GIPC2
[11] = target: GHSR
[12] = target: GIP
[13] = target: GINS3
Note: reference of the scale not given here.

Sequence: AAAGGAGACATCATAGTCCTCA
- sensor-assay potency score (higher = more potent) [1]: 0.0111

Sequence: TCAAAGGACAGGTAGAAGCGGT
- sensor-assay potency score (higher = more potent) [2]: 0.117

Sequence: TCGGTGAACAGTCGCACGCGGA
- sensor-assay potency score (higher = more potent) [2]: -1.48

Sequence: TTGAAGATGCCTCGGAGGTGGC
- sensor-assay potency score (higher = more potent) [2]: -0.867

Sequence: TTGTTGATCACATAGGTTCCTA
- sensor-assay potency score (higher = more potent) [1]: 0.0276

Sequence: TGTCGCTGGGCAGCTCTGGGGG
- sensor-assay potency score (higher = more potent) [2]: -1.3

Sequence: TCTAGGAAGTGAGTCTCCAGGA
- sensor-assay potency score (higher = more potent) [3]: -0.902

Sequence: TAACGCTTAGGTCCACTGGATG
- sensor-assay potency score (higher = more potent) [1]: -1.46

Sequence: TGTTGATCACATAGGTTCCTAG
- sensor-assay potency score (higher = more potent) [1]: -0.584

Sequence: TAGTCTTTCATAGGTGGTCTCA
- sensor-assay potency score (higher = more potent) [1]: -0.873

Sequence: TCTGCTAGTCTTTCATAGGTGG
- sensor-assay potency score (higher = more potent) [1]: 0.437

Sequence: TTCTCCGTAATGTAGTCGCGGT
- sensor-assay potency score (higher = more potent) [2]: -0.562

Sequence: TAGGGCACAAAGATGTCCGAGT
- sensor-assay potency score (higher = more potent) [2]: -0.24

Sequence: TTGATTTCGACACCCAGCCCTT
- sensor-assay potency score (higher = more potent) [2]: -1.26

Sequence: AAAGTCATCCACATGCACGAAG
- sensor-assay potency score (higher = more potent) [2]: -0.891

Sequence: TTGCGCCAGAATTTCTCCGTAA
- sensor-assay potency score (higher = more potent) [2]: -0.526

Sequence: TTGGTATCGGCTCTCATTCATG
- sensor-assay potency score (higher = more potent) [2]: -1.57

Sequence: AAAGATGTCCGAGTCGCGCCGG
- sensor-assay potency score (higher = more potent) [2]: -0.517

Sequence: TTGTTTGGCGTCTGCTTGTTGA
- sensor-assay potency score (higher = more potent) [1]: -0.937

Sequence: TTTCTCCGTAATGTAGTCGCGG
- sensor-assay potency score (higher = more potent) [2]: -0.338

Sequence: TCTGCTAAAGAGTCCAGCGTTT
- sensor-assay potency score (higher = more potent) [1]: -0.618

Sequence: TTTAGTGAGCTCTGCGGCCAGC
- sensor-assay potency score (higher = more potent) [1]: -1.33

Sequence: AAGATGTCCGAGTCGCGCCGGT
- sensor-assay potency score (higher = more potent) [2]: -0.72

Sequence: TCAAGGTCCTCATAGACTTGGC
- sensor-assay potency score (higher = more potent) [2]: -0.439

Sequence: ATAGGGCACAAAGATGTCCGAG
- sensor-assay potency score (higher = more potent) [2]: -0.929

Sequence: TTGGCACTCAGGTGGCAGCGGG
- sensor-assay potency score (higher = more potent) [2]: -1.03

Sequence: TCATCCACATGCACGAAGGCGT
- sensor-assay potency score (higher = more potent) [2]: -0.506

Sequence: TCCTCATAGACTTGGCTGCGGG
- sensor-assay potency score (higher = more potent) [2]: -1.76

Sequence: TCACAGATGGCACAGAAACGTT
- sensor-assay potency score (higher = more potent) [2]: -1.59

Sequence: TAATGTAGTCGCGGTGCTGAGA
- sensor-assay potency score (higher = more potent) [2]: -0.815

Sequence: ATTCATCAAATAGACACTCTGC
- sensor-assay potency score (higher = more potent) [1]: 0.393

Sequence: TTGCTTGTTTGGCGTCTGCTTG
- sensor-assay potency score (higher = more potent) [1]: -0.812

Sequence: TATCGGCTCTCATTCATGCCAG
- sensor-assay potency score (higher = more potent) [2]: -0.795

Sequence: TGCTTGTTGATCACATAGGTTC
- sensor-assay potency score (higher = more potent) [1]: -0.833

Sequence: ATAACGCTTAGGTCCACTGGAT
- sensor-assay potency score (higher = more potent) [1]: -1.03

Sequence: TCTCCGTAATGTAGTCGCGGTG
- sensor-assay potency score (higher = more potent) [2]: -1.48

Sequence: TTTTGACATTCCAAATCTGGTT
- sensor-assay potency score (higher = more potent) [1]: -0.929

Sequence: AACAGTCGCACGCGGAGCCTGT
- sensor-assay potency score (higher = more potent) [2]: -1.06

Sequence: TACACTGCAGTGGTTGTCCTGT
- sensor-assay potency score (higher = more potent) [4]: -0.434

Sequence: TTCCAAGTCTTGTCTGCCTGGC
- sensor-assay potency score (higher = more potent) [5]: -0.133

Sequence: TTGTACGGGATCTTCTTCCCAG
- sensor-assay potency score (higher = more potent) [5]: 0.364

Sequence: TTCTCTGTAAGATCCAGCCTTA
- sensor-assay potency score (higher = more potent) [6]: -0.166

Sequence: TTTAAAACTAACTCTAGTGTTG
- sensor-assay potency score (higher = more potent) [7]: -0.242

Sequence: TAGACGTTGCTGTCCGAGGCGC
- sensor-assay potency score (higher = more potent) [8]: -0.468

Sequence: TATTTCATAGTCTTTCTCTGTA
- sensor-assay potency score (higher = more potent) [6]: 0.438

Sequence: TTGACCTCCAGTGAAGTTCAGC
- sensor-assay potency score (higher = more potent) [6]: -0.539

Sequence: TTGAAAAACTTCTTTAACTTTT
- sensor-assay potency score (higher = more potent) [6]: -0.924

Sequence: TTGACCAGCTGAATGTGTCTTT
- sensor-assay potency score (higher = more potent) [7]: 0.14

Sequence: TAAACTCCTGATAGGTGTCATA
- sensor-assay potency score (higher = more potent) [8]: -1.52

Sequence: TAAGACATTGAAAAACTTCTTT
- sensor-assay potency score (higher = more potent) [6]: -0.164

Sequence: TGAACTGATAAATCAATGCTTT
- sensor-assay potency score (higher = more potent) [6]: -0.538

Sequence: TTCTCCAGAGTGCACGTCCTGT
- sensor-assay potency score (higher = more potent) [7]: -0.972

Sequence: TTCGTGATTATTCCCATCGATC
- sensor-assay potency score (higher = more potent) [7]: -1.22

Sequence: TTGACTTCGTGATTATTCCCAT
- sensor-assay potency score (higher = more potent) [7]: -0.191

Sequence: TTTGTAAATGTAATCTTGCCAT
- sensor-assay potency score (higher = more potent) [9]: -0.539

Sequence: TCAAACTTGCTGTAGGACTGAT
- sensor-assay potency score (higher = more potent) [8]: 0.205

Sequence: TAAAATATAGTCTTTTTCTATC
- sensor-assay potency score (higher = more potent) [9]: -1.26

Sequence: TAGTATTGAAAACTGATTCTGG
- sensor-assay potency score (higher = more potent) [7]: 0.341

Sequence: AAATTCTGGAACATTCTGCTGT
- sensor-assay potency score (higher = more potent) [6]: 0.666

Sequence: TTCTCTCTTCCAGATCCTCTGG
- sensor-assay potency score (higher = more potent) [9]: -0.645

Sequence: TTGGTTTCAAAATTCACCCGAC
- sensor-assay potency score (higher = more potent) [7]: 0.408

Sequence: TATGCCAGCTGGTACAGGCGAC
- sensor-assay potency score (higher = more potent) [8]: -1.2

Sequence: ATACTGGATACTTATATCCTTC
- sensor-assay potency score (higher = more potent) [6]: -0.969

Sequence: TTAAACTCCTGATAGGTGTCAT
- sensor-assay potency score (higher = more potent) [8]: -0.0284

Sequence: ATCACTAGCAAGTTCAACCATC
- sensor-assay potency score (higher = more potent) [7]: -0.789

Sequence: TAGGTTAGATTTCTGCTGCGTT
- sensor-assay potency score (higher = more potent) [8]: 0.0139

Sequence: TTTCTTGACCAGCTGAATGTGT
- sensor-assay potency score (higher = more potent) [7]: -0.609

Sequence: TTTAACTTTTCATTCATTGTAA
- sensor-assay potency score (higher = more potent) [6]: 0.207

Sequence: AAGGTGTTGGAATAGACTCTGA
- sensor-assay potency score (higher = more potent) [8]: -0.802

Sequence: TAGACTCTGAGAAGCAGAGGGA
- sensor-assay potency score (higher = more potent) [8]: 0.323

Sequence: TTATACTCATTCTTCTCACTGG
- sensor-assay potency score (higher = more potent) [9]: 0.394

Sequence: TTAGCATAATCTGAGCGTCTGA
- sensor-assay potency score (higher = more potent) [6]: -0.339

Sequence: TTGTCTTTTAAAACTAACTCTA
- sensor-assay potency score (higher = more potent) [7]: -0.437

Sequence: TTTCTCTGTAAGATCCAGCCTT
- sensor-assay potency score (higher = more potent) [6]: -0.286

Sequence: TAATCTTGCCATTCTAAGGGGC
- sensor-assay potency score (higher = more potent) [9]: 0.00534

Sequence: TTCTGCTGCGTTTTCACCCTGT
- sensor-assay potency score (higher = more potent) [8]: 0.325

Sequence: TTAATAAGCACTCTCCACTAAT
- sensor-assay potency score (higher = more potent) [6]: -1.04

Sequence: TTTGTAGTGAAATTCGGTCTTC
- sensor-assay potency score (higher = more potent) [7]: 0.0421

Sequence: TTTGTAAAGTTCTTCATCGAGA
- sensor-assay potency score (higher = more potent) [7]: -0.0624

Sequence: TTGAGCAGTGCGTCATCGTTGT
- sensor-assay potency score (higher = more potent) [8]: 0.36

Sequence: AATAAGATCCTGAACACGCGAC
- sensor-assay potency score (higher = more potent) [9]: -0.339

Sequence: ATAGGTGTCATATGCCAGCTGG
- sensor-assay potency score (higher = more potent) [8]: -0.725

Sequence: TTCTTCAAACTCCTGATAGGTG
- sensor-assay potency score (higher = more potent) [8]: -0.633

Sequence: ATATGAAATCTTCTAGTCCTAG
- sensor-assay potency score (higher = more potent) [10]: -0.694

Sequence: TTAGGTTCTATTAACTTCATAG
- sensor-assay potency score (higher = more potent) [10]: -0.883

Sequence: ATCTGAGCAATCTCCAAGGAGC
- sensor-assay potency score (higher = more potent) [11]: -1.45

Sequence: TTGGAAAATAAATATCGCCCTA
- sensor-assay potency score (higher = more potent) [11]: -0.35

Sequence: TTGCAGTACTGGCTGATCTGAG
- sensor-assay potency score (higher = more potent) [11]: -0.301

Sequence: TTGGTGAATCTTGTCCATGGCA
- sensor-assay potency score (higher = more potent) [12]: -0.501

Sequence: TAGTCACTGATGAAAGTCCCTT
- sensor-assay potency score (higher = more potent) [12]: -0.346

Sequence: ATACACATGAAATTAAACCAGA
- sensor-assay potency score (higher = more potent) [10]: -0.735

Sequence: TTTGTCTGATCCAGCAAGCAGG
- sensor-assay potency score (higher = more potent) [12]: -1.07

Sequence: TTTATACACATTCACTTCTTTT
- sensor-assay potency score (higher = more potent) [10]: -1.24

Sequence: TAGTGCTTGCTTAACCAGGTTC
- sensor-assay potency score (higher = more potent) [13]: -0.37

Sequence: TCTTCTTGTAATTCTGAACGAG
- sensor-assay potency score (higher = more potent) [13]: -0.383

Sequence: TTAACTTCTTAGCAACATCATA
- sensor-assay potency score (higher = more potent) [10]: -1.57

Sequence: TAACTGAGTCAATAACACCACC
- sensor-assay potency score (higher = more potent) [10]: -0.972

Sequence: TACAAGGTCAACCAGCTCCTAT
- sensor-assay potency score (higher = more potent) [13]: -1.16

Sequence: TTTATTTAGCACTAAAATCAAA
- sensor-assay potency score (higher = more potent) [13]: -1.42

Sequence: TAGTGAAACTGTACATCTGAAG
- sensor-assay potency score (higher = more potent) [13]: -1.07

Sequence: TTCTATGCAATAATGTTGCAAA
- sensor-assay potency score (higher = more potent) [13]: -0.524

Sequence: TTACTTTGTCCTTTCCAGCTTC
- sensor-assay potency score (higher = more potent) [10]: -0.236

Sequence: TTGAACCCCGGCTCTTCGCTGG
- sensor-assay potency score (higher = more potent) [11]: -0.129

Sequence: TATGAAATCTTCTAGTCCTAGT
- sensor-assay potency score (higher = more potent) [10]: -0.186

Sequence: TTGAATCAGCAAGTCCCGCAGC
- sensor-assay potency score (higher = more potent) [12]: -0.492

Sequence: TTAACTGAGTCAATAACACCAC
- sensor-assay potency score (higher = more potent) [10]: 0.431

Sequence: TTTGCAGAGGAGGTCGCCGAAG
- sensor-assay potency score (higher = more potent) [11]: -1.38

Sequence: TTTCTCCTGATGACTTTCCAGC
- sensor-assay potency score (higher = more potent) [10]: -1.05

Sequence: TTATTTAGGAAGGACTTTGATT
- sensor-assay potency score (higher = more potent) [13]: -0.522

Sequence: TTTCTTTCTCAACCTGAGGTTG
- sensor-assay potency score (higher = more potent) [13]: -0.934

Sequence: TGGAAAATAAATATCGCCCTAC
- sensor-assay potency score (higher = more potent) [11]: -0.395

Sequence: TAACTTCTTAGCAACATCATAG
- sensor-assay potency score (higher = more potent) [10]: -1.26

Sequence: TAGCGCTCGACGCTCAGCGCTG
- sensor-assay potency score (higher = more potent) [11]: -1.17

Sequence: TTGGACATGATGTTGTACAGAA
- sensor-assay potency score (higher = more potent) [11]: 0.099

Sequence: TCTTGAATCAGCAAGTCCCGCA
- sensor-assay potency score (higher = more potent) [12]: -0.377

Sequence: TAAAAGCATAGCCAACACCATT
- sensor-assay potency score (higher = more potent) [10]: -1.62

Sequence: TCACCTTAGCATGAGATCCAAC
- sensor-assay potency score (higher = more potent) [12]: -1.2

Sequence: TTGCTTGTGGTTCTGGTCCCTG
- sensor-assay potency score (higher = more potent) [11]: -0.711

Sequence: TTATAAAAACAACAATTCCATC
- sensor-assay potency score (higher = more potent) [13]: -1.34

Sequence: TTTCTCTTCTTGTAATTCTGAA
- sensor-assay potency score (higher = more potent) [13]: -0.125
